PD-1 reversal – reversal of PD-1 mediated T-cell inhibition; primary human CD4 T cells, PD-L1 beads, CellTiter-Glo 96 h; activation, % (concentration not given with the values); 29,000 tested, under 10 active; call rule not given here;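 also: 0% = median vehicle wells and 100% = positive control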
NOMO-1 viab – STK33 inhibitor candidate reducing NOMO-1 cell viability. NOMO-1 AML viability, CellTiter-Glo luminescence, 72 h. AID 2330. 37,000 compounds, 7.5% hits. inhibition, % (concentration not given with the values); in the data active = inhibition above about 80%
STK33 inh – blocks human STK33 kinase activity; ADP-Glo luminescence, MBP substrate; Q9BYT3; inhibition, % at 12.5 µM; 27,000 compounds, 0.44% hits; in the data active = inhibition above about 20%
Target sequence (Q9BYT3 whole entry, looked up): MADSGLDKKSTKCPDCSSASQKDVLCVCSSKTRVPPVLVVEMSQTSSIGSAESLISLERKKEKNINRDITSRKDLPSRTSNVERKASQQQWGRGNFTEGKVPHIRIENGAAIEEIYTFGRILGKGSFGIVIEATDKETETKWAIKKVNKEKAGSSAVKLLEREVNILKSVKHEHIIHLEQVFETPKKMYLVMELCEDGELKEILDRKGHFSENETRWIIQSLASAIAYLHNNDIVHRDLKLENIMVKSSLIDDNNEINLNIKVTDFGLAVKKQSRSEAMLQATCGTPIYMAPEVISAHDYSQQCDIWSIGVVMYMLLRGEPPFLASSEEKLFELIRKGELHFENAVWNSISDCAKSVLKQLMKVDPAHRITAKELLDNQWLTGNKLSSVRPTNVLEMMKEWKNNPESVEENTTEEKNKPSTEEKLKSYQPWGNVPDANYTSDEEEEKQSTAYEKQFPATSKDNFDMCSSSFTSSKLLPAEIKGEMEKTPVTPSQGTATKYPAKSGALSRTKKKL
The depositor's hits bear a star; ? = inconclusive; / = not tested or not shown. The full list was thinned out, with hits kept by preference.

SMILES	PD-1 reversal	NOMO-1 viab	STK33 inh
Cc1ccc(C(=O)Oc2cc(C)cc(OC(=O)c3ccc(C)cc3)c2)cc1	0	22	/
CCn1c(SCC(=O)Nc2ccc(Cl)c(Cl)c2)nnc1-c1cccnc1	-2	-10	-3
CCOc1ccc(OCC)c(S(=O)(=O)NC2CC(C)(C)NC(C)(C)C2)c1	1	3	0
C=C1C(=O)[C@@]23CCC4[C@](C)(C(=O)O)CCC[C@@]4(C)[C@@H]2CC[C@@H]1C3 (stereo partly specified)	/	/	-2
Cc1cc(I)ccc1NC(=O)CN(c1c(C)cccc1C)S(C)(=O)=O	0	20	-2
C[C@@H]1CN([C@@H](C)CO)C(=O)c2cccc(NC(=O)Nc3ccc4c(c3)OCO4)c2O[C@H]1CN(C)Cc1ccc(C(=O)O)cc1	1	14	/
Cc1ccc(S(=O)(=O)Nc2ccc3c(c2)C(=O)N([C@H](C)CO)C[C@H](C)[C@H](CN(C)Cc2ccc(C(F)(F)F)cc2)O3)cc1	0	93*	/
C[C@H]1CN([C@@H](C)CO)C(=O)c2cccc(NC(=O)Nc3ccc(C(F)(F)F)cc3)c2O[C@@H]1CN(C)Cc1ccc(Oc2ccccc2)cc1	/	89*	/
O=C(CC1(O)C(=O)N(Cc2ccccc2)c2ccc(Br)cc21)c1ccc2c(c1)OCCO2 (stereo unspecified)	1	5	1
COc1ccc(S(=O)(=O)N(CC(=O)O)C2CCCCC2)cc1Cl	/	-12	-2
COC(=O)c1ccc(OCC(O)Cn2c(C)nc3ccccc32)cc1 (stereo unspecified)	-2	68	0
C[C@@H]1CN([C@H](C)CO)C(=O)Cc2cc(NC(=O)CCC(F)(F)F)ccc2O[C@H]1CN(C)Cc1ccc(C(=O)Nc2ccccc2N)cc1	-2	44	/
C[C@H]1CN([C@@H](C)CO)C(=O)c2cc(NC(=O)Nc3ccc(C(F)(F)F)cc3)ccc2O[C@@H]1CN(C)S(=O)(=O)c1ccc(Cl)cc1	-1	121*	/
CC(C)(O[C@@H]1O[C@H](CO)[C@@H](O)[C@H](O)[C@H]1O)[C@@H]1Oc2cc3oc(=O)ccc3cc2[C@H]1O	0	7	-3
COC(=O)c1c(C)oc2ccc(N(C(=O)c3ccccc3)S(=O)(=O)c3cccs3)cc12	-1	20	2
Cc1ccc(NC(=O)C(C)Oc2ccc(Br)cc2)c([N+](=O)[O-])c1 (stereo unspecified)	0	3	2
COc1ccc(-c2nc3ccccc3s2)cc1NC(=S)NC(=O)COc1ccc(C)cc1	/	?	3
O=C(Nc1sc2c(c1C(=O)NCc1ccco1)CCCC2)c1sc2ccccc2c1Cl	/	70	3
CS(=O)(=O)N(CC(=O)Nc1ccccc1-c1ccccc1)c1ccc(Br)cc1	/	23	-1
Cc1ccc(/C(C#N)=C/c2ccc(N(C)C)cc2)cc1	-2	116*	/
C[C@@H]1CN([C@@H](C)CO)C(=O)c2cccc(NC(=O)Nc3ccccc3)c2O[C@@H]1CN(C)Cc1ccc(C(F)(F)F)cc1	2	?	/
O=S(=O)(c1cccc2c(Cl)cccc12)N1CCCNCC1	-3	90*	-14
CC(=O)Oc1ccc2occ(C(=O)CCN(C)C)c2c1	-5	140*	/
c1cn2c3c(n1)CCCc3c1cc(C3CCCCC3)ccc12	0	123*	/
C[C@H](CO)N1C[C@H](C)[C@H](CN(C)Cc2ccc(-c3ccccc3)cc2)Oc2ccc(NC(=O)CCCCCC(=O)Nc3ccccc3N)cc2CC1=O	-3	139*	/
SMILES	PD-1 reversal	NOMO-1 viab	STK33 inh
COc1ccc(C)cc1NC(=O)C1CCCN(S(=O)(=O)c2ccc(C)cc2)C1 (stereo unspecified)	-1	17	1
COc1ccc(N2Cc3ccccc3C3(CCOCC3)C2=N)cc1	-1	39	-4
O=C(O)CCN1C(=O)c2cccc3c([N+](=O)[O-])ccc(c23)C1=O	/	/	2
C[C@H]1CN([C@@H](C)CO)C(=O)Cc2cc(NS(=O)(=O)c3ccc(F)cc3)ccc2O[C@H]1CN(C)Cc1ccccc1	0	24	-2
C#C[C@]1(O)CCC2C3CCc4cc(O)ccc4C3CC[C@@]21C (stereo partly specified)	/	107*	-7
COc1ccc(N(C(C)C(=O)N2CCOCC2)S(C)(=O)=O)cc1 (stereo unspecified)	/	/	0
O=C(CCSc1nc2ccccc2s1)N1CCOCC1	/	1	-6
CCOc1ccc(-c2nnc(SCC(=O)c3ccccc3N)n2C)cc1	/	22	0
O=C(CC(O)(CC(=O)OCc1ccc(O[C@@H]2O[C@H](CO)[C@@H](O)[C@H](O)[C@H]2O)cc1)C(=O)OCc1ccc(O[C@@H]2O[C@H](CO)[C@@H](O)[C@H](O)[C@H]2O)cc1)OCc1ccc(O[C@@H]2O[C@H](CO)[C@@H](O)[C@H](O)[C@H]2O)cc1	0	10	-5
C[C@H]1CN([C@@H](C)CO)C(=O)c2cc(NC(=O)NC3CCCCC3)ccc2O[C@H]1CN(C)Cc1ccc(C(=O)Nc2ccccc2N)cc1	-2	59	/
C=C1C(=O)OC2C3=C(C)C(=O)CC3C(C)CC(O)C12 (stereo unspecified)	-4	57	-3
O=C(O)CCn1cc(C(F)(F)F)ccc1=O	0	-4	-2
CNC[C@H]1Oc2c(NC(=O)c3nc4ccccc4s3)cccc2C(=O)N([C@H](C)CO)C[C@@H]1C	3	97*	/
COc1ccc(C(=O)NCc2occc2C(=O)O)cc1	1	-16	-1
COC(=O)c1c(NC(=O)C2CC(=O)NN2Cc2ccccc2)sc2c1CCC2 (stereo unspecified)	-7	44	11
Cc1ccc(NC(=O)CN(c2ccc(F)c(Cl)c2)S(C)(=O)=O)c(C)c1	1	8	-2
N#CC1=C(N)Oc2c(sc3ccccc23)C1c1ccccc1OC(=O)c1ccccc1Cl (stereo unspecified)	-1	115*	/
C[C@@H]1CN([C@H](C)CO)C(=O)Cc2cc(NC(=O)Nc3cccc4ccccc34)ccc2O[C@@H]1CN(C)Cc1ccc2c(c1)OCO2	-1	116*	1
Cc1cccc(N(CC(=O)Nc2ccc(I)cc2C)S(C)(=O)=O)c1	0	8	-4
Cc1cc(C(=O)Nc2cccc3c2O[C@@H](CN(C)Cc2ccc(Oc4ccccc4)cc2)[C@H](C)CN([C@@H](C)CO)C3=O)n(C)n1	-8	102*	/
O=C(CC1(O)C(=O)N(Cc2cccc3ccccc23)c2ccccc21)c1ccc(Br)s1 (stereo unspecified)	/	/	0
C[C@H](CO)N1C[C@H](C)[C@H](CN(C)Cc2ccc(-c3ccccc3)cc2)Oc2ccc(NS(=O)(=O)c3ccc(Cl)cc3)cc2C1=O	0	114*	/
COC(=O)C1=C(C)NC2=C(C(=O)c3ccccc32)C1c1ccc(OCc2cccc([N+](=O)[O-])c2)cc1 (stereo unspecified)	/	/	0
C[C@H]1CN([C@@H](C)CO)C(=O)c2cc(NS(=O)(=O)c3ccc(F)cc3)ccc2O[C@@H]1CN(C)Cc1ccc(C(F)(F)F)cc1	-1	-15	0
CSCC(NS(=O)(=O)c1ccc(Br)cc1)C(=O)O (stereo unspecified)	2	-5	0
C[C@H]1CN([C@@H](C)CO)C(=O)c2cc(NC(=O)C3CCCCC3)ccc2O[C@H]1CN(C)Cc1ccc(Oc2ccccc2)cc1	-4	42	1
CCN(CC)C(=S)CSc1nc(-c2ccccc2)cc(-c2ccco2)c1C#N	0	88*	/
CS(=O)(=O)N(CC(=O)Nc1ccc(Br)cc1)c1ccc(Cl)cc1Cl	-1	23	3
